High-throughput results as filed in PubChem BioAssay.
HRas wt GTP bind = human HRas wildtype GTP binding, change in either direction | P01112 | GST-Ras wt beads, Bodipy-FL-GTP binding, flow cytometry; actives lie on both sides | GTP binding activity, % at 10 µM | 0.14% of 190,000 active;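 active means GTP binding activity at least 20% away from the 100% baseline, either lowered as inhibitor or raised as activator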;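 further: 0% = unlabeled GTP competition control and 100% = no-compound control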
Target sequence (P01112 whole entry, looked up): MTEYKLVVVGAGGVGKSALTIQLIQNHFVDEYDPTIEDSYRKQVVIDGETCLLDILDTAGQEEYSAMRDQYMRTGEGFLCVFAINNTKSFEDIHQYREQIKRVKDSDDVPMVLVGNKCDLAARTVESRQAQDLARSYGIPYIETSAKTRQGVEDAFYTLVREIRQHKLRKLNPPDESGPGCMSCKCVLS
Rac1 mut GTP = modulators of GTP binding to human Rac1 activated mutant; P63000; GST-Rac1 activated beads, fluorescent GTP binding, flow cytometry; actives lie on both sides; 100% means binding = to untreated wells; percent activity (GTP binding), % at 10 µM; 0.11% of 190,000 active; AID 764;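 active means GTP binding at least 20 percentage points away from the 100% baseline, in either direction, so actives lie on both sides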
Rab2A wt mod = changes GTP binding to wildtype dog Rab2A, up or down | AID 760 | GST-Rab2 wt beads, Bodipy-GTP binding, flow cytometry | 0.19% of 190,000 active | P61105 | GTP binding activity, % at 10 µM;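 active means GTP binding activity at least 20 points away from 100%, either lowered or raised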;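 further: 0% = beads with excess unlabeled GTP and 100% = no-compound control corrected for plate trend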
Rab7 wt GTP bind = alters GTP binding to wildtype dog Rab7; GTP binding activity (percent of control), % at 10 µM; 0.055% of 190,000 active; GST-Rab7 beads, fluorescent GTP binding, flow cytometry; actives lie on both sides; untreated = 100%, excess cold GTP = 0%; AID 758;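 active means fluorescent GTP binding to Rab7 beads changed by at least 20 points from the 100% baseline, either direction, mostly lower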;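 further: median green fluorescence of bound Bodipy-FL-GTP per Rab7 bead population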
Cdc42 wt GTP = human Cdc42 wildtype GTP binding change, either direction; 0.2% of 190,000 active; GST-Cdc42 beads, Bodipy-GTP binding, flow cytometry; actives lie on both sides; AID 761; P60953; percent activity (GTP binding), % at 10 µM;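 active means percent activity GTP binding at least 20 points away from the 100% baseline, either down as inhibitor or up as activator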;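 further: median bead fluorescence of bound Bodipy-FL-GTP at 100 nM; 0% = excess unlabeled GTP control and 100% = no compound control; below 100% means less GTP binding so inhibitor and above means activator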
Target sequence (P60953 whole entry, looked up): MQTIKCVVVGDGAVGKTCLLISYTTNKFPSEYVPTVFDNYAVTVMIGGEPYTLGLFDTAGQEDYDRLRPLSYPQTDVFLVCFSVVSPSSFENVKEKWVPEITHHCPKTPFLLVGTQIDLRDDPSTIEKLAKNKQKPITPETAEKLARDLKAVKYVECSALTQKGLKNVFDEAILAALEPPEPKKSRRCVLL
Rac1 wt GTP bind = human Rac1 wildtype GTP binding, inhibitors and activators; GST-Rac1 beads, fluorescent GTP binding, flow cytometry; actives lie on both sides; 0 = cold GTP competed, 100 = untreated; GTP binding activity (% of control), % at 10 µM; P63000; 0.27% of 190,000 active;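 active means GTP binding activity at least 20 points away from the 100% control level, either lower or higher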
The depositor's hits bear a star; [ ] = remark or other dose. Compounds with a hit are over-represented: about 0.38% of the library has one in this group of screens.

SMILES | HRas wt GTP bind | Rac1 mut GTP | Rab2A wt mod | Rab7 wt GTP bind | Cdc42 wt GTP | Rac1 wt GTP bind
COc1ccc(CCn2c(C(C)C)nc3c(c(=O)c4ccccc4n3C)c2=O)cc1 | 85.0 | 95.0 | 77.0* | 96.0 | 99.0 | 91.0
Nc1[nH]n2c(=O)c3c(nc2c1N=Nc1ccc(Cl)cc1)CCCC3 | 86.0 | 84.0 | 81.0 | 89.0 | 86.0 | 74.0*
CCN(CC)S(=O)(=O)c1ccc2oc(C(=O)N3CCCCCC3)c(C)c2c1 | 109.0 | 101.0 | 109.0 | 103.0 | 112.0 | 107.0
CC(=O)c1ccc(N2CCN(C(=O)c3ccc4c(=O)n(-c5ccccc5)c(=O)[nH]c4c3)CC2)cc1 | 108.0 | 106.0 | 107.0 | 104.0 | 105.0 | 121.0*[activator]
COc1ccc(/C=N/NC(=O)c2cccc([N+](=O)[O-])c2)cc1OC | 98.0 | 94.0 | 99.0 | 109.0 | 95.0 | 99.0
N#Cc1c(=O)c2nc(NCCCO)ncc2n2c(=O)c3ccccc3[nH]c12 | 91.0 | 93.0 | 86.0 | 96.0 | 84.0 | 103.0
CN1CCN(c2ccccc2NC(=O)c2ccc(-c3cccc([N+](=O)[O-])c3)o2)CC1 | 107.0 | 107.0 | 106.0 | 106.0 | 108.0 | 123.0*[activator]
COc1cc(-c2cc(=O)c3ccccc3o2)ccc1O | 94.0 | 93.0 | 94.0 | 97.0 | 93.0 | 93.0
CCCc1nc2c(=O)n(C)c(=O)nc-2n(C)n1 | 89.0 | 84.0 | 89.0 | 99.0 | 74.0* | 94.0
CCN(CC)S(=O)(=O)c1ccc2oc(C(=O)N3CCc4ccccc4C3)c(C)c2c1 | 110.0 | 107.0 | 108.0 | 109.0 | 107.0 | 128.0*[activator]
CCOC(=O)c1ccc(NC(=O)c2ccccc2[N+](=O)[O-])cc1 | 100.0 | 100.0 | 94.0 | 101.0 | 102.0 | 106.0
CCC(/C=C1\Sc2ccc(OC)cc2N1CC)=C\c1sc2ccc(OC)cc2[n+]1CCCS(=O)(=O)[O-] | 94.0 | 93.0 | 92.0 | 95.0 | 94.0 | 96.0
CC/C(O)=C(/C#N)c1nnc2n1CCCCC2 | 101.0 | 100.0 | 102.0 | 102.0 | 103.0 | 104.0
N#C/C(=C(/O)COc1ccc(Br)cc1)c1nnc2n1CCCCC2 | 81.0 | 75.0* | 77.0* | 80.0 | 76.0* | 78.0*
CN(/N=C/c1cccnc1)C1=NS(=O)(=O)c2ccccc21 | 68.0* | 83.0 | 70.0* | 84.0 | 78.0* | 69.0*
COc1cc(-c2cc(=O)c3c(O)cc(O)cc3o2)ccc1O | 83.0 | 88.0 | 83.0 | 93.0 | 82.0 | 78.0*
Cc1ccc(C)c(CSc2ncccc2C(=O)O)c1 | 113.0 | 126.0*[activator] | 114.0 | 114.0 | 132.0*[activator] | 144.0*[activator]
CCN1CCN(c2cc(C)c3cc(NC(=S)N4CCCC(C)C4)ccc3n2)CC1 (centres undefined) | 98.0 | 96.0 | 97.0 | 98.0 | 96.0 | 102.0
Cn1nc(-c2ccccc2)c(CN2CCN(c3ncccn3)CC2)c1Cl | 96.0 | 96.0 | 96.0 | 96.0 | 94.0 | 96.0
O=C(N/N=C/c1ccc2nccnc2c1)c1cccc([N+](=O)[O-])c1 | 88.0 | 89.0 | 86.0 | 97.0 | 82.0 | 77.0*
Cc1nc2ccc(Cl)cc2c(-c2ccccc2Cl)c1CC(=O)O | 90.0 | 88.0 | 86.0 | 92.0 | 82.0 | 87.0
Cc1ccc(/C=C2\SC(=S)N(C(Cc3ccccc3)C(=O)O)C2=O)cc1 (centres undefined) | 85.0 | 80.0 | 79.0* | 92.0 | 82.0 | 83.0
COc1ccc(-c2nnc3ccc(SCC(=O)Nc4cc(C)on4)nn23)cc1OC | 95.0 | 92.0 | 97.0 | 107.0 | 93.0 | 93.0
CCOC(=O)c1c(NC(=O)CSc2nnc(Cc3ccccc3)o2)sc(C(C)=O)c1C | 103.0 | 99.0 | 103.0 | 96.0 | 103.0 | 102.0
S=C(NCCc1ccccc1)N1CCn2cccc2C1c1cccnc1 (centres undefined) | 81.0 | 77.0* | 80.0 | 86.0 | 78.0* | 78.0*
